Shown are actives, neighbours in structure and some others; about 6% of the full set was active somewhere.
D1 potentiator: human D1 dopamine receptor positive modulation; HEK293 TREx D1 cells, calcium flux, dopamine EC20 potentiation; potentiation, % at 10 µM; actives 0.036% (n = 360,000); AID 504651; in the data active = potentiation above about 30%
Target sequence (P21728 whole entry, looked up): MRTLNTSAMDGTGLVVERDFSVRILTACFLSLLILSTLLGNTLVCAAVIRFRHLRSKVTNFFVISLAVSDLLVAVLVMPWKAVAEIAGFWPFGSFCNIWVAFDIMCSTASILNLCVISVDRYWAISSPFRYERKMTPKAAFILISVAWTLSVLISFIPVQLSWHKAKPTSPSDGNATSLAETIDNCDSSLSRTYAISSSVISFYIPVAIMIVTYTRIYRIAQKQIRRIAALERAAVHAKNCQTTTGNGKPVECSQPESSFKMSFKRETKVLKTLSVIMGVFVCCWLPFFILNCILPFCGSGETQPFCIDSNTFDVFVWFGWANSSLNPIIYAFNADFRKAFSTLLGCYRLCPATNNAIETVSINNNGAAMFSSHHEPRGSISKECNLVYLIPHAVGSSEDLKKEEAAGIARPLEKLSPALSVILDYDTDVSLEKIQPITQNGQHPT
D3 antag: D3 dopamine receptor (human) antagonism | P35462 | D3R cells, DiscoveRx beta-arrestin luminescence, antagonist mode; hits give low values | max response, negative = inhibition, % | actives 2.5% (n = 360,000) | AID 652054; in the data active = max response below about -50%; inconclusive = no clear call, values can overlap the other calls
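Cells expressing the human receptor were seeded at 1500 cells/well, incubated overnight at 37 degrees C in 5% CO2, then exposed to library compounds with dopamine controls for 90 minutes at 37 degrees C before luminescent detection.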
D1 ag: human D1 receptor agonism; P21728; HEK293 T-REx D1 cells, calcium flux, agonist mode; activation, % at 2 µM; actives 1% (n = 360,000); AID 504660; in the data active = activation above about 30%
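Inducible HEK293 T-REx D1 cells, force-coupled to calcium signalling, were plated at 4000 cells/well with tetracycline and held overnight at 30 C. After no-wash calcium dye loading, compound-evoked calcium rise over 180 s flagged agonists.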
D1 antagonist: blocks dopamine activation of the human D1 receptor; AID 504652; HEK293 TREx D1 cells, calcium flux, dopamine EC80; hits give low values; actives 3.2% (n = 360,000); activity change, negative = inhibition, % at 10 µM; P21728; in the data active = activity change below about -30%
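Kinetic fluorescence of a calcium dye serves as the read-out. D1-expressing Hek293 Trex cells, induced overnight at 30 C, are exposed to compound for 180 s before an EC80 dopamine addition, then read 180 s further.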
D3 ag: activates the human D3 dopamine receptor; D3R DiscoveRx beta-arrestin cells, luminescence, 90 min; max activation, %; actives 0.58% (n = 410,000); AID 652048; in the data active = max activation above about 30%
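Agonist-mode cell screen: cells plated at 1500/well and incubated overnight at 37 °C, then exposed to library compounds for 90 min at 37 °C. Detection reagent was added for 30–60 min at room temperature, and luminescence was read.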
Hits are given with their value; n = inactive; u = inconclusive; x = not tested or not shown; ! = repeats disagree.

SMILES | D1 potentiator | D3 antag | D1 ag | D1 antagonist | D3 ag
Cc1ncsc1CCOC(=O)c1cccc([N+](=O)[O-])c1 | n | n | n | -32.8! | n
CSc1nc(NC(C)(C)C)nc(Oc2ccc(=O)[nH]n2)n1 | n | u | n | n | n
COC(=O)c1cc(-c2ccc(S(=O)(=O)N3CCCC(C)C3)cc2)c(C(F)(F)F)s1 (centres undefined) | n | n | n | -41 | n
Cc1cc(C)n(C(=O)c2ccc(NC(=O)CC(C)C)cc2)n1 | n | n | n | -94 | n
CCc1ccc2c(c1)-c1ccccc1S(=O)(=O)N2CC(=O)N1CCC(C)CC1 | n | x | n | n | n
COc1ccc(NC(=O)CCCn2c(=O)c3sccc3n(Cc3ccccc3C)c2=O)cc1 | n | n | n | n | n
Cc1ccccc1C(=NCCCN(C)C)c1ccccc1C | n | -75 | n | n | n
CCCCS(=O)(=O)N1CCC(C(=O)NCC2CCCO2)CC1 (centres undefined) | n | n | n | n | n
O=C1c2oc3ccccc3c(=O)c2C(c2ccc(O)cc2)N1Cc1ccc2c(c1)OCO2 (centres undefined) | n | x | n | n | n
COc1ccc(-c2cc(=S)ss2)cc1 | x | x | x | x | n
O=C(Nc1ccccc1OC(F)F)c1oc2ccccc2c1COc1ccccc1 | n | n | 32 | n | n
NC(=O)c1cccn1Cc1ccccc1Cl | n | -77 | n | n | n
COc1ccc(CCNC(=O)c2c(N)no[n+]2[O-])cc1OC | n | u | n | -31 | n
O=C(NC1CCCCC1)c1ccc2c(c1)N(Cc1cccc(Cl)c1)C(=O)c1ccccc1S2=O (centres undefined) | n | x | n | n | n
O=C(NCn1ccc(=O)[nH]c1=S)c1ccccc1 | n | n | n | -46 | n
COc1c(Cl)cc(Cl)cc1C(=O)Nc1ccc(CN2CCCCC2)cc1 | n | n | 31 | n | n
Cc1cc(Br)ccc1OCCN1CCCC1 | n | -69 | n | n | n
CC(=O)N=C1C=CC(=CN(O)C(C)(C)Cc2ccccc2)C=C1 | n | -54 | n | n | n
COc1ccc(CC(CC(=O)O)C(=O)Nc2ccc(Cl)c(Cl)c2)cc1 (centres undefined) | n | n | n | -31 | n
COc1cc(/C=C2\SC(=O)N(c3ccc(Cl)cc3)C2=O)cc([N+](=O)[O-])c1O | n | -69.9 | n | n | n
CN(CC1COCCO1)C(=O)c1cc(COc2c(F)cccc2F)on1 (centres undefined) | n | n | n | n | n
Cc1nn(-c2ccccc2)c2c1C(=O)N(c1ccccc1)C(=O)C(C)(C)C2 | n | n | n | -39.6 | n
CC(C)CCN1CCC(CN2C(=O)C(=O)NC[C@@H]2Cc2ccccc2)CC1 | x | n | x | x | n
Cc1cc(C)c(NC(=O)CSc2nc(C)cc(C)c2C#N)c(C)c1 | n | x | n | n | n
COc1ccccc1N/N=C/c1c(CO)cnc(C)c1O | n | n | n | n | n
SMILES | D1 potentiator | D3 antag | D1 ag | D1 antagonist | D3 ag
CC(C)COc1ccc(C(=O)OCCN2CCCCC2)cc1 | n | n | n | n | n
CCC(C(=O)NC1CCC(C)CC1)n1nc(C)c2sc3ccccc3c2c1=O (centres undefined) | n | x | n | n | n
CCN(CC)CCCNC(=O)c1ccc2nc(CCc3ccccc3)oc2c1 | n | x | n | n | n
Nc1c2c(nc3ccccc13)N(C1CCCCC1)CC2 | n | -82.6 | n | -36.7 | n
COC(=O)c1[nH]c2cccc(OC)c2c1NC(=O)CCN1CCSCC1 | n | n | n | n | n
COc1ccc(-c2noc(COc3ccc(C)cc3C)n2)cc1OC | n | x | n | n | n
Cc1ccc2c(c1)C(=O)OC(C(=O)Nc1ccccc1C(=O)O)C2 (centres undefined) | n | x | n | n | n
CC(=O)Oc1ccc(C(=O)[C@H]2[C@H]3C(=O)N(c4ccccc4)C(=O)[C@H]3[C@@H]3C=CC=NN32)cc1 | n | n | n | n | n
N#Cc1nc(Nc2cccc(-c3ccccc3)c2)nc(NC2CCCC2)n1 | n | x | n | -31.1 | x
Cc1ccc(NC(=O)N2CCN3CCCCC3C2)cc1C (centres undefined) | n | x | n | -35.5 | n
CCCOc1ccc(C(=O)NNC(=S)NC(=O)c2cc(-c3ccccc3)nc3ccccc23)cc1 | n | -55.4 | n | n | n
CCOc1ccc(NC(=O)Nc2cc(C)ccc2F)cc1 | n | n | n | n | n
O=C(/C=C/c1cccc(Cl)c1Cl)OCC(=O)N1CCOCC1 | n | -59 | n | n | n
Cc1cccc(OC(=O)CSc2nnc(-c3cccs3)o2)c1C | n | x | n | n | n
CN(C(=S)NC(=O)/C=C/c1ccc(F)cc1)C1CCCCC1 | n | n | n | n | n
COC(=O)CCCCCCCCCCN1CCCCC1 | n | n | n | n | n
COc1cc(/C=C2\COC/C(=C\c3cc(OC)c(OC)c(OC)c3)C2=O)cc(OC)c1OC | n | -62.7 | n | n | n
Cc1ccc(OCc2nc(-c3ccc(C(=O)N4CCN(c5cccc(C(F)(F)F)c5)CC4)cc3)oc2C)cc1 | n | x | n | n | n
O=S(=O)(Nc1ccc(S(=O)(=O)Nc2ccccc2)cc1)c1ccccc1 | n | n | n | n | n
CCNc1c(C(=O)O)ccc2c1C(=O)c1ccccc1C2=O | n | u | n | n | n
Cc1cc(=O)oc(C)c1C(=O)NCCc1ccccc1 | n | n | n | -32 | n
CC1(OC(=O)C2CCCC2)C(=O)C=C2C=C(c3ccsc3)N(CC3CC3)C=C2C1=O (centres undefined) | n | n | n | -32.6 | n
CCOC(=O)c1c(C)oc2ccc(OCC(=O)C(C)(C)C)cc12 | n | n | n | n | n
COc1ccc(NC(=O)CSc2nc3nc(C)c(Cc4ccccc4Cl)c(C)n3n2)cc1OC | n | x | n | n | n
Cc1ccc(NC(=O)c2ccc3c(c2)C(=O)N(c2ccccc2C)C3=O)nc1 | x | n | n | -36 | n
SMILES | D1 potentiator | D3 antag | D1 ag | D1 antagonist | D3 ag
O=P(c1ccccc1)(c1ccccc1)N(c1ccccc1)c1ccccc1 | n | -53.5 | n | n | n
CCCN(CCC)CCNC(=O)CN1C(=O)COc2ccc(S(=O)(=O)N3CCC(C)CC3)cc21 | n | x | n | n | n
O=C(NNC(=S)NC(=O)c1cccnc1)c1ccc(Cl)cc1 | n | n | n | n | n
O=C(N/N=C/c1cc(Br)cs1)C(O)c1ccccc1 (centres undefined) | n | n | n | n | n
CC(C)(C)C1CCc2c(C(=O)N/N=C/c3cccs3)csc2C1 (centres undefined) | n | u | n | n | 32
COc1ccc(NC(=O)CCN2CCN(c3cccc(Cl)c3)CC2)cc1 | n | x | 36 | n | n
Cc1nc(C(F)(F)F)c(C(=O)N/N=C(\N)c2ccccn2)s1 | n | -52 | n | n | n
CCOc1ccc(CCNC(=O)CN2C(=O)COc3ccc(S(=O)(=O)N4CCCC4)cc32)cc1 | n | x | n | n | n

Screening results from PubChem.
